# Screen size: about 310,000 compounds; about 2,200 (0.71%) showed an effect of 50% or more. Effects have a minus sign here. This is one part of a sample in which strong results are shown more often than they occur.
# Biological target: human ether-à-go-go-related gene (hERG) potassium channel (human, UniProt Q12809)
# Assay: primary screen, population patch clamp on CHO cells stably expressing hERG; higher = less effect of the substance
# Sequence of human ether-à-go-go-related gene (hERG) potassium channel (Q12809 whole entry, looked up): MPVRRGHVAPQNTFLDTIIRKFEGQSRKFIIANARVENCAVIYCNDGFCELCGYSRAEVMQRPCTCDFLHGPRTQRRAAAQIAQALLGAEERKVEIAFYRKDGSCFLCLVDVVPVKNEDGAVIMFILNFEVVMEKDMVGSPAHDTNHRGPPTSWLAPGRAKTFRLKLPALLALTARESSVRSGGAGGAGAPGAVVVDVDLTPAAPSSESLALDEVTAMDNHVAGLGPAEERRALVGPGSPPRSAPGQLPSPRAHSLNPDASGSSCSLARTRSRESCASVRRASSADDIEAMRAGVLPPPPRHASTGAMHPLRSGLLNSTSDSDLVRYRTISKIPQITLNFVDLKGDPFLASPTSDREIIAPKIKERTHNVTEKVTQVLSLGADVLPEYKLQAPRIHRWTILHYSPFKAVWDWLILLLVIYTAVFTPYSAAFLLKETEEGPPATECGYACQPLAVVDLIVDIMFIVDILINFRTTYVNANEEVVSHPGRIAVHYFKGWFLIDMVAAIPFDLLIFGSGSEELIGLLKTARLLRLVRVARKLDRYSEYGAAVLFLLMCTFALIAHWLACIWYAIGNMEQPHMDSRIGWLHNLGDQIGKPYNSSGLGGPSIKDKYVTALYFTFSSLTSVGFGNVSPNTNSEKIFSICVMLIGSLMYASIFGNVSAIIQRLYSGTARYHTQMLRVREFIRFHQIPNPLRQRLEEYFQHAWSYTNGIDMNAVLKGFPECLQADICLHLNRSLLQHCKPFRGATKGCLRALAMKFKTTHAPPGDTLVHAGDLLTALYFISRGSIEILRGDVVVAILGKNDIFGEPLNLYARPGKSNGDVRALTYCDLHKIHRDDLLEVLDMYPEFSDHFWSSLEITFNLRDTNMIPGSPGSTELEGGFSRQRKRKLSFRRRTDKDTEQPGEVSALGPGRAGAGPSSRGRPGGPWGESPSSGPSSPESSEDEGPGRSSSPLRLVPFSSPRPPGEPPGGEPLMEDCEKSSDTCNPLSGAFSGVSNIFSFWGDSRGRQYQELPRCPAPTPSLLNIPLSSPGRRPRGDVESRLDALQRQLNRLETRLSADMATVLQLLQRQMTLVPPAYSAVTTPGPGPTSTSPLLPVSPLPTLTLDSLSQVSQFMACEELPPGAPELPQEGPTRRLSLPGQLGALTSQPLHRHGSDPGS
row,Compound,"hERG current change (%, negative = inhibition) at 1uM"
1,CC(=O)N1CCC(C(=O)Nc2ccccc2)(N(Cc2ccccc2)C(=O)c2cccnc2)CC1,17.6%
2,O=C(/C=C/c1ccc(Cl)cc1)NCc1ccncc1,9.09%
3,COc1ccc(CN2CCCC(C(=O)c3ccc(Cl)cc3)C2)cc1Cn1cncn1 (stereo not drawn),-59.9%
4,O=C(NCc1ccncc1)c1nc(-c2cccs2)no1,-0.652%
5,N#CNC(N)=Nc1cccc(Cl)c1,16.4%
6,COc1ccc(C(=O)NC2CC2)cc1OC1CCN(Cc2ccc(F)cc2F)CC1,-75.1%
7,COc1ccc(CCNC(=O)c2cc(C)oc2C)cc1,10.3%
8,C/C(=N\O)c1ccc2c(c1)CC(C)O2 (stereo not drawn),13.6%
9,CCN(CC)CCOC(=O)C(Cc1cccc2ccccc12)CC1CCCO1.O=C(O)C(=O)O (stereo not drawn),-20.2%
10,CC(=O)N1CCOc2ccc(S(=O)(=O)Nc3ccc(C)cn3)cc21,4.68%
11,OCCNc1c2c(nc3ccccc13)CCCC2,-15.9%
12,COc1ccc(NC(=O)CN2CCN(CC#N)CC2)cc1,-44.9%
13,COc1ccccc1C(=O)Nc1nnc(S(=O)(=O)N2CCC(C)CC2)s1,12.4%
14,N/C(=N\OC(=O)c1cc(-c2ccccc2)nc2ccccc12)c1ccncc1,8.01%
15,COC(C(=O)Nc1ccc(S(=O)(=O)Nc2ccc(F)cc2)cc1)c1ccccc1 (stereo not drawn),7.53%
16,CCCCN(CC)CCCNC(=O)c1ccc(CS(=O)(=O)c2c(Cl)cccc2Cl)o1,-8.53%
17,CC(=O)N1CCN(c2ccc(NC(=O)c3ccc(Cl)c([N+](=O)[O-])c3)cc2)CC1,5.32%
18,COc1ccc(CN(C)CC(O)COC(c2ccc(OC)cc2)c2ccc(OC)cc2)cc1 (stereo not drawn),-80.8%
19,O=C1CC(c2ccc(Cl)cc2)CC(O)=C1C=NCCO (stereo not drawn),10.6%
20,CCOC(=O)CSc1nnc(COc2cccc(C)c2)o1,10.6%
21,COc1cccc(CN2CCN(CCCc3ccccc3)C(CCO)C2)c1O (stereo not drawn),-41.8%
22,Cl.O=C(c1ccco1)N1CCN(CCOc2ccc(F)cc2)CC1,-0.809%

row,Compound,"hERG current change (%, negative = inhibition) at 1uM"
1,CCn1cc(C(=O)NCCCOC)c(=O)c2cc(S(=O)(=O)N(C)C3CCCCC3)ccc21,-2.67%
2,c1ccc(CN2CCC(Nc3ncnc4sccc34)CC2)cc1,-31.2%
3,Cn1c(Nc2ccc(F)cc2)nc2ccccc21,-77.5%
4,CCOC(=O)N1CCC(N2CCCC(C(=O)c3cccc(OC(C)C)c3)C2)CC1 (stereo not drawn),-61.3%
5,COC(=O)C1CC(Cl)CN1c1ncc(C(F)(F)F)cc1Cl (stereo not drawn),15.5%
6,CCOC(=O)N1CCC(N2CCCC(C(=O)c3ccc4cc(OC)ccc4c3)C2)CC1 (stereo not drawn),-55.1%
7,COc1cccc(-c2nc3n(n2)C(c2cccs2)C(C(=O)Nc2cccnc2)=C(C)N3)c1 (stereo not drawn),-51.2%
8,CCOC(=O)C(C)(C)N(Cc1ccc(Cl)cc1)S(=O)(=O)c1ccc(Cl)c([N+](=O)[O-])c1,13.2%
9,CN1CCN(c2cnn(-c3ccccc3)c(=O)c2Br)CC1,13.2%
10,O=C(/C=C/c1cccc(F)c1)N1CCN(c2ncccn2)CC1,12.4%
11,CN1CCN(C(=O)/C(=C/c2ccc([N+](=O)[O-])cc2)NC(=O)c2ccccc2)CC1,-90.4%
12,CCOc1ccccc1NC(=O)C(c1ccccc1)N1CCN(CC(=O)N2CCOCC2)CC1 (stereo not drawn),-79.7%
13,COc1ccc(C(=O)N2CCN=C2SCc2cccnc2)cc1OC,9.25%
14,COc1ccc(C2=NN(C(=O)CSc3nnc(C)c(=O)n3N)C(c3ccco3)C2)cc1 (stereo not drawn),-0.0705%
15,c1cnc2ccc(C(c3nnnn3C3CCCCC3)N3CCN4CCCC4C3)cc2c1 (stereo not drawn),-96.9%
16,O=c1c2c3c(sc2n(CCN2CCCCC2)c(=O)n1Cc1ccco1)CCCCC3,3.26%
17,CN1CCN(C(=O)/C(C#N)=C/c2ccc(F)cc2)CC1.Cl,1.43%
18,COc1ccc(CC2(CO)CCN(Cc3cnn(-c4ccccc4)c3)CC2)cc1,-57.2%
19,O=C(Nc1ccnn1C1CCN(C2CCCCC2)CC1)c1ccccc1,12.1%
20,O=C(/C=C/c1ccc(F)cc1)N1CCN(c2ncccn2)CC1,18.1%
21,Cc1ccc(/C=C2/C(=O)NC(=O)N(C)C2=O)cc1,7.48%
22,Cc1ccc2[nH]cc(C(=O)CCl)c2c1,15.2%

row,Compound,"hERG current change (%, negative = inhibition) at 1uM"
1,COc1ccc(NC(=S)Nc2ccc(OC)cc2OC)c(OC)c1,17.8%
2,CC(CCc1ccc(O)cc1)NCc1ccc(Cl)cc1Cl (stereo not drawn),-10.9%
3,O=C(O)/C=C\C(=O)O.c1ccc(Sc2ccccc2CN2CCCC2)cc1,-11.3%
4,O=C(CCCN1CCC(C(=O)c2ccc(F)cc2)CC1)c1ccc(F)cc1,-86.2%
5,O=C(c1sc2cc(Cl)ccc2c1Cl)N1CCN(CCc2ccccn2)CC1,-36.6%
6,c1ccc(N2CCN(c3nc(-c4cccs4)nc4ccccc34)CC2)cc1,4.12%
7,CCOC(=O)C1CCN(C(=O)CCc2c(C)nc3cc(-c4ccc(OC)cc4OC)nn3c2C)CC1,-10.6%
8,O=C(NCC1(N2CCCCC2)CCCCC1)c1cccc(NS(=O)(=O)c2ccccc2)c1,-34%
9,CCN(CC)CCCN=Cc1c(O)n(Cc2ccccc2)c(=O)c2ccccc12,-77.3%
10,Cc1nccc2c1[nH]c1ccccc12,10.2%
11,CCOc1ccccc1NC(=O)C(=O)NCCC1=CCCCC1,9.84%
12,CC1CCC(C(C)C)C(OC(=O)C[n+]2cc(-c3ccc(Cl)cc3)n3c2CCC3)C1.[Cl-] (stereo not drawn),-25.6%
13,Cc1ccc(C(=O)OCC(=O)Nc2ccc(S(N)(=O)=O)cc2)c(O)c1,7.79%
14,COc1ccc(-c2nnnn2C(C)C)cc1,11.1%
15,COc1ccc(-n2c(NN)nc3sc4c(c3c2=O)CCCC4)cc1,-9.75%
16,COc1ccc2oc(=O)cc(-c3cc4ccccc4o3)c2c1,-1.03%
17,COc1cccc(NC(C)=[N+](C)CCNS(=O)(=O)c2ccc(Cl)cc2)c1.[I-],-36.6%
18,Cc1ccc(CN2CCC(c3nc4ccc(Cl)cc4[nH]3)CC2)cc1,-91.8%
19,Cc1cccc(COc2coc(CN3CCN(C(=O)c4ccco4)CC3)cc2=O)c1,-7.28%
20,CCC(=O)N1CCN(c2ccccc2NC(=O)Cc2ccc(Cl)cc2)CC1,-41.5%
21,COc1ccc(/C=N/NC(=O)c2ccccc2F)cc1CN1CCN(c2ccc(F)cc2)CC1,-64.4%
22,COc1cccc(NC(=O)NCCCCc2ccccc2)c1,-0.169%

row,Compound,"hERG current change (%, negative = inhibition) at 1uM"
1,Cc1cc(OC(C)C(=O)NCCCn2ccnc2)c2c(C)cc(=O)oc2c1 (stereo not drawn),9.26%
2,CCOC(=O)C1(CCOc2ccccc2)CCN(Cc2ccc(OCC)c(CO)c2)CC1,-82.4%
3,Cc1cc([N+](=O)[O-])ccc1NC(=O)Nc1ccccc1F,13%
4,COc1ccc(NC(=S)N2CCNC(=O)C2CC(=O)Nc2cccc(Cl)c2C)cc1 (stereo not drawn),-5.98%
5,O=C(NC1CCCCCC1)c1ccc(CS(=O)Cc2cccc(Cl)c2)o1 (stereo not drawn),5.33%
6,O=C(N/N=C1/CCc2ccccc21)C1CC1,6.47%
7,COc1ccc(CN2C3CCCC2CC(NC(=O)Nc2ccccc2C)C3)cc1 (stereo not drawn),-36.5%
8,O=C(Oc1ccc(C(=S)N2CCOCC2)cc1)c1ccccc1,28.6%
9,Cc1ccc(S(=O)(=O)N(CCC(=O)O)c2ccccc2)cc1,4.11%
10,CCOc1c(Br)cc(CNc2ncn[nH]2)cc1OC,9.07%
11,O=C(CCCN1C(=O)/C(=C/c2ccccc2Cl)SC1=S)Nc1ccccn1,4.44%
12,CCCn1c(C)cc(/C=C(\C#N)C(=O)OCC(=O)N(C)c2c(N)n(Cc3ccccc3)c(=O)[nH]c2=O)c1C,11%
13,CCn1cc([N+](=O)[O-])c(C(=O)N2N=C(c3ccc(O)c(OC)c3)CC2c2ccccc2O)n1 (stereo not drawn),18.1%
14,CCOC(=O)c1c2n(c3c(NCc4ccccc4)ncnc13)CCCC2,-70.3%
15,Cc1[nH]c(=O)[nH]c(=O)c1S(=O)(=O)Nc1cccc([N+](=O)[O-])c1C,11.5%
16,O=C(NC1CCCCC1)C1CCN(c2nnnn2-c2ccccc2)CC1,3.39%
17,COCC(=O)N1CCN(c2ccc([N+](=O)[O-])cc2)CC1,-31.5%
18,Cc1cc(C(=O)NC2CC(C)(C)Cc3c2cnn3-c2cccc(F)c2)n(C)n1 (stereo not drawn),3.12%
19,Cc1ccc([N+](=O)[O-])cc1S(=O)(=O)Nc1ccc(O)c(Sc2ncn[nH]2)c1,14.7%
20,CS(=O)(=O)c1cccc(-c2nnc(NC(=O)C3=COCCO3)o2)c1,0.983%
21,CCCCN1CCC(COC(=O)c2cc(Cl)c(N)c3c2OCCO3)CC1.Cl,-23.9%
